HCV inh – blocks hepatitis C virus | Huh7.5.1 HCVcc-Cre infection, luciferase reporter, 44 h | Potency, µM (series often up to 41.8 µM), without a hit: at the highest dose activity change, negative = inhibition, usual class: inhibitors | hit rate 3.4% among 340,000; active = well fitted inhibition curve with a large enough effect; inconclusive = small, poorly fitted or top-dose-only effect, or another doubt; inactive = no such curve, though single readings can be large or run the other way; also: potency is read from the fitted curve at half-maximal effect
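Whole-lifecycle infectious HCVcc-Cre system; cells 1,000/well, compound then virus (~0.5 moi) added 4 h after plating, 44 h culture. Luciferase read 15 sec following 15 min substrate incubation, room temp.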
LASV entry inh – blocks Lassa virus binding to or entry into cells | Potency, µM (highest dose often 37.9 µM), for the others: at the top dose activity change, negative = inhibition, most hits filed as inhibitors | hit rate 1.2% among 300,000 | Lassa virus pseudotype entry inhibition, cell reporter; calls by dose curve; tested in HEK293 cells; also: potency is read from the fitted curve at half-maximal effect; nearly all actives have a fitted effect of over 50% in size
MARV entry inh – Marburg virus entry inhibition. Potency, µM (highest dose often 37.8 µM), for inactives: top-dose activity change, negative = inhibition, actives largely listed as inhibitors. Marburg virus pseudotyped entry inhibition, cell reporter. hit rate 1.8% among 300,000. AID 540276; calls by dose curve; tested in HEK293 cells; also: potency is read from the fitted curve at half-maximal effect
VACV Venus inh – vaccinia inhibition (Venus reporter); Potency, µM (doses to about 36.5 µM), inactives show at the top dose activity change, negative = inhibition, most hits filed as inhibitors; hit rate 0.46% among 330,000; Vaccinia virus Venus reporter expression, fluorescence; calls by dose curve; tested in A549 cells; also: potency is read from the fitted curve at half-maximal effect; nearly all actives have a fitted effect of over 30% in size
VACV mCherry inh – inhibitors of vaccinia virus infection (mCherry reporter signal) | Vaccinia virus mCherry reporter infection, fluorescence | hit rate 0.63% among 310,000 | Potency, µM (series often up to 36.5 µM), inactives show at the highest dose activity change, negative = inhibition, usual class: inhibitors; calls by dose curve; tested in A549 cells; also: potency is read from the fitted curve at half-maximal effect; nearly all actives have a fitted effect of over 35% in size
HCMV antiviral – inhibitors of human cytomegalovirus | hit rate 4.5% among 410,000 | activity change, negative = inhibition, % at 57.5 µM | HFF cells, HCMV-luciferase reporter, 72 h; active compounds read low; in the data active = activity change below about -60%; inconclusive = no clear call, values can overlap the other calls; inactive = above about -39%
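Compounds were evaluated in HFFs infected with an HCMV luciferase reporter virus (MOI 1 PFU/cell). Luciferase in lysates collected 72 h post infection served as the replication measure.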
Starred values were filed as active, the others as inactive; i = inactive; ? = inconclusive; / = no result shown; [ ] = dose if it differs, or a comment. An excerpt weighted towards active compounds, which were near 7.8% of everything screened. % is scaled to controls: 0 for no effect and ±100 for the full control effect.

SMILES	HCV inh	LASV entry inh	MARV entry inh	VACV Venus inh	VACV mCherry inh	HCMV antiviral
CN(Cc1ccc2ccccc2c1)C(=O)c1ccc(C(F)(F)F)cc1	2%	20%[46.1 µM]	2%[46.1 µM]	4%	-28%	-62*
COCc1c(Br)c(C)nc2sc3c(=O)n(-c4cccc(Br)c4)nnc3c12	/	28%[46.1 µM]	9%[46.1 µM]	-14%	-15%	-17
COc1cccc(CNC(=O)CCCn2nc(C)c3sc4ccccc4c3c2=O)c1	/	7%[46.1 µM]	9%[46.1 µM]	-13%	-13%	-1
Cc1c(C(=O)NCCCN2CCOCC2)sc2nc(-c3ccc(F)cc3)cn12	10µM*	21%	-30%	-22%	-25%	-11
COc1ccc(CNCCC(c2ccc(OC(C)C)cc2)c2ccccc2OC)cc1OC (stereo not given)	13µM*	?	?	-17%	-11%	-98*
Cc1ccc(SCc2nc(-c3ccc(C(=O)NCC(C)c4ccccc4)cc3)oc2C)cc1 (stereo not given)	/	?	/	-16%	-27%	-9
COc1ccccc1C(=O)Nc1cccc(OCc2cc(=O)n3c4c(sc3n2)CCCC4)c1	/	-8%[46.1 µM]	-2%[46.1 µM]	-2%	4%	22
Cc1c(C=C2C(=O)c3ccccc3C2=O)cc(C#N)n1C	5%	/	/	/	/	/
COc1cc(Cl)c(CN2CCOc3ccc(CN4CCCCC4CO)cc3C2)cc1OC (stereo not given)	/	/	/	-6%	-12%	/
COC(=O)C1=C(C(=O)OC)[C@]2([C@@H]3CCCCN[C@@H](Cc4ccccc4)C(=O)N3Cc3ccccc3)C=C[C@H]1O2	7.9µM*	/	/	-20%	i	-12
Cc1cc(C)n(-c2cccc(C(=O)NCC3Cc4cccc(-c5ccccn5)c4O3)c2)n1 (stereo not given)	/	/	/	-27%	?	/
COc1ccc(OCCN2CCN(C(=O)c3ccc(OC(F)F)c(OC)c3)CC2)cc1	?	-26%[46.1 µM]	?	-12%	-4%	-63*
CCc1cccc2c1Sc1ccccc1CC2N1CCNCC1 (stereo not given)	?	/	/	/	/	-98*
Cc1ccc(S(=O)(=O)N2CCN(c3ccc(C(F)(F)F)cc3[N+](=O)[O-])CC2)cc1	?	?	8.9µM*	?	-26%	-77*
Cc1cccc(NC(=O)c2ccccc2-c2ccccc2)c1	-6%	3%	-13%[46.1 µM]	-12%	-12%	-104*
O=C(CN1C(=O)C2(SCC(=O)N2c2ccccc2)c2ccccc21)NCc1ccccc1 (stereo not given)	/	17%[46.1 µM]	/	0%	-7%	24
O=C(Cn1ncn2nc(-c3cccs3)cc2c1=O)NCc1ccccc1Cl	/	6%[46.1 µM]	-15%[46.1 µM]	-10%	-8%	-5
Fc1ccccc1-c1csc(=Nc2cccnc2)n1CCCn1ccnc1	22µM*	-25%	?	-21%	-10%	-90*
Cc1cc(C)c(S(=O)(=O)Oc2ccccc2[N+](=O)[O-])c(C)c1	10µM*	3.2µM*	?	-27%	?	?
NC(=O)c1ccccc1N/C=C/C(=O)c1ccc(Cl)cc1Cl	-3%	?	5.6µM*	-21%	-33%	43
CCC1COCCS(=O)(=O)N1Cc1ccc(Cl)cc1 (stereo not given)	2%	/	/	-15%	-21%	-13
O=C(C1CCCCC1)N1C[C@H](O)[C@H](n2cc(C3CC3)nn2)C[C@@H]1c1ccc(Cl)cc1	/	-15%[46.1 µM]	/	/	/	/
Cc1nc(-c2ccccc2)sc1-c1ccc(SCC(=O)NCc2ccc(F)cc2)nn1	/	-5%[46.1 µM]	/	?	i	1
Cc1cc(C)cc(NC(=O)CCCN2C(=O)COc3ccc(C)cc32)c1	/	26%[46.1 µM]	-26%[46.1 µM]	-20%	-13%	43
CCCN1CCC(N2CCCC(C(=O)O)C2)CC1 (stereo not given)	4%	-18%	7%[14.2 µM]	5%	-4%	-60*
SMILES	HCV inh	LASV entry inh	MARV entry inh	VACV Venus inh	VACV mCherry inh	HCMV antiviral
COc1ccc(N(CC(=O)N2CCN(c3cccc(C)c3)C(C)C2)S(=O)(=O)c2c(C)n[nH]c2C)cc1 (stereo not given)	-3%	?	?	-18%	i	-77*
CCN(CC)c1cc(C)c2cc(NC(=O)c3cc(OC)cc(OC)c3)ccc2n1	/	?	0%[46.1 µM]	-17%	-21%	-85*
CCSc1ncnc2nc[nH]c12	/	/	/	-5%	-20%	/
Brc1ccccc1/C=N/Nc1ccc2ccccc2n1	?	?	11µM*	-17%	-6%	277
Cc1cccc(C(C)C)c1NC(=O)c1ccc2c(c1)CCCN2S(C)(=O)=O	/	14%[46.1 µM]	-13%[46.1 µM]	2%	-11%	1
CCC1C(=O)NCCN1Cc1ccc2c(c1)CN(Cc1ccc(OC)c(OC)c1)CCO2 (stereo not given)	/	/	/	?	-2%	/
c1ccc(COc2ncnc3c2ncn3CCCNC2CCN(Cc3ccccc3)CC2)cc1	/	/	/	?	-30%	-86*
CN(CC(=O)Nc1cccc(F)c1)C(=O)c1sccc1-c1ccccc1	?	-20%	-19%[46.1 µM]	-14%	i	-20
CCCCOc1ccc(C(=O)N2CCC(C)CC2)cc1	7%	?	30%	-13%	/	-28
Oc1cc(-c2nc3ccccc3s2)cc2c1OCCN(Cc1cccn1-c1ccccn1)C2	/	/	/	-15%	-15%	/
Cc1ccc(S(=O)(=O)N2C[C@@H]3CCCC[C@@H]3[C@@H](C)[C@H]2c2cn(Cc3ccccc3)c3ncccc23)cc1	?	/	/	?	?	-86*
COc1ccc(S(=O)(=O)N2CCCCC2)cc1C(=O)Nc1cccc(C(F)(F)F)c1	/	-6%[46.1 µM]	/	0%	i	11
COc1ccc(Cl)cc1NC(=O)CSc1c2c(nc3ccccc13)CCC2	/	4%[46.1 µM]	-4%[46.1 µM]	-14%	-14%	-70*
Cc1ccc(Cl)cc1N1CCN(CC(=O)NC2CCCc3ccccc32)CC1 (stereo not given)	?	?	-58%	?	-13%	-15
Oc1cc2c(cc1O)[C@@H](c1ccccc1)CNCC2	2%[8.37 µM]	-25%	-21%	-7%	-15%	8
COc1cccc(S(=O)(=O)N2CCN(C(=O)c3ccco3)CC2)c1	17%	-3%[46.1 µM]	?	-15%	-3%	-86*

Screening results: PubChem, National Center for Advancing Translational Sciences (NCATS)
